An excerpt weighted towards active compounds, which were near 3.8% of everything screened.
aDG glyco act: alpha-DG glycosylation activation. Pro5-aDG cells, alpha-DG glycosylation AlphaScreen (IIH6); 0% Pro5, 100% B10-LARGE cell signal. activation, % at 10 µM. 360,000 tested, 0.22% active. AID 624168;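 active means activation of at least 8% versus controls, or a plate z-score of at least 8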;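 further: Pro5 are CHO cells carrying HIG-tagged alpha-DG that lacks glycosylation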
FAS-TE inh: FAS thioesterase (human) inhibition. P49327. recombinant FAS-TE, OMFH fluorogenic substrate, fluorescence endpoint. inhibition, % at 15 µM. 360,000 tested, 0.67% active. AID 602261;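 active means compounds whose normalised, plate-corrected inhibition of enzyme fluorescence in the single-dose primary screen is 50% or more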;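 further: 0% = DMSO with enzyme and 100% = substrate without enzyme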
SUMO Mot1 rescue: SUMOylation pathway inhibition by Mot1-301 growth rescue. S. cerevisiae Mot1-301 growth rescue, ATP luminescence, 38.5C; percent above DMSO median, 100 means doubled. growth rescue, % at 18.8 µM. 320,000 tested, 1% active. AID 2716;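 active means every valid replicate shows activation above 250% relative to neutral control wells; inactive means the rest, any valid replicate at or below 250%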;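 further: OY570 slx delta 5 strain wells were the positive control but not used for scaling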
Cardio protect: protects H9c2 cardiomyocytes from peroxide injury. H2O2 injury protection, ATPLite, 2 h. protection from H2O2 cell death, % at 20 µM. 360,000 tested, 0.63% active. AID 588492;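 active means compounds giving at least 50% protection of heart cells from peroxide-induced death in the single-dose screen, raw or plate-pattern-corrected value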;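 further: 0% = DMSO wells with peroxide and 100% = DMSO wells without peroxide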
MPTP block: inhibitors of mitochondrial permeability transition pore. inhibition, % at 10 µM. AID 602449. isolated mouse mitochondria, Ca2+ swelling absorbance, 30 min. 360,000 tested, 1.4% active;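 active means inhibition of 50% or more, scaled per plate between neutral and stimulator controls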;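 further: 0% = DMSO wells given calcium and 100% = 1 mM EGTA wells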
Yeast superoxide: caloric restriction mimetics inhibiting age-related superoxide in yeast; S. cerevisiae aged cells, superoxide DHE fluorescence; stronger effect = lower value; superoxide response (% of plate mean), % at 10 µM; 330,000 tested, 0.18% active; AID 2690;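 active means superoxide response under a set limit, about three screen SD below normal, cut at about 65% in these data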;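 further: yeast aged for seven days with compound at 30 °C before DHE staining; 100% = average MFI of all compound-treated wells on the plate with controls excluded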
Rh123 counter: mitochondrial membrane potential, counter-screen; 5,000 tested, 78% active; isolated mitochondria, Rhodamine 123 fluorescence; AID 624504; inhibition, % at 10 µM; shares compounds with MPTP block; in the data active means inhibition above about 22%;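 further: 0% = DMSO vehicle and 100% = positive control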
MPTP abs DR: MPTP inhibition, dose response swelling confirmation; 780 tested, 58% active; isolated mitochondria swelling, absorbance; shares compounds with MPTP block; IC50, µM; in the data active means IC50 below about 20 µM
MPTP cs DR: MPTP inhibitor counter-screen activity, dose response; 780 tested, 49% active; AID 651564; IC50, µM; shares compounds with MPTP block; isolated mitochondria counterscreen, fluorescence read-out; in the data active means IC50 below about 80 µM
An asterisk follows results filed as active; i = inactive; nt = no result shown.

SMILES | aDG glyco act | FAS-TE inh | SUMO Mot1 rescue | Cardio protect | MPTP block | Yeast superoxide | Rh123 counter | others
Cc1cccc(-c2noc(CNC(=O)Nc3ccc(F)cc3)n2)c1 | 0 | 6 | -3 | -9 | 59* | 95 | 71*
Oc1ccc(Oc2ccc(Oc3ccc(O)cc3)cc2)cc1 | 0 | 9 | 271 | -11 | 62* | 83 | 80*
CCOC(=O)C(C(=O)NCc1ccc(C)cc1)c1ncc(C(F)(F)F)cc1Cl (stereo not given) | 0 | 39 | -14 | -9 | -3 | 95 | nt
Cc1[nH]c2ccccc2c1C(=O)CN1CCN(C/C=C/c2ccccc2)CC1 | 1 | 1 | -15 | 1 | 65* | 115 | -9 | MPTP abs DR=17*;MPTP cs DR=52*
Cc1ccc(NC(=O)N(Cc2cccs2)Cc2cc3cc4c(cc3[nH]c2=O)OCO4)cc1 | nt | nt | 14 | nt | nt | 96 | nt
CN(C)c1ccc(/C=C/c2ccc3c4ccccc4ccc3[n+]2-c2ccccc2)cc1 | -1 | -4 | nt | -24 | 154* | nt | 77*
CC(=O)Nc1cccc(-c2cc(C)c3cc4c(cc3n2)OCO4)c1 | 0 | -3 | nt | 3 | 0 | nt | nt
N#C/C(=N\Nc1ccc(Cl)cc1)C(N)=S | 0 | 3 | 47 | -18 | 70* | 106 | 92*
COc1ccc(N(C(=O)c2ccncc2)S(=O)(=O)c2ccccc2)cc1 | 0 | -2 | 38 | 31 | 0 | 99 | nt
CC(NC(=S)Nc1ccc(S(=O)(=O)N2CCOCC2)cc1)C1CC2CCC1C2 (stereo not given) | 0 | 12 | -8 | -10 | 93* | 84 | 92*
Cc1ccc(C2(CCNC(C)c3cccs3)CCOC(C(C)C)C2)cc1 (stereo not given) | 0 | 0 | nt | -6 | 91* | nt | -14 | MPTP abs DR=12*;MPTP cs DR=59*
COc1ccccc1N1CCN(C(=O)[C@H](C)NS(=O)(=O)c2ccc3c(c2)OCCCO3)CC1 | 0 | -4 | nt | 3 | 0 | nt | nt
O=C(O)C1CCCCC1C(=O)N1CC=C(c2ccccc2)CC1 (stereo not given) | 0 | -6 | 19 | -10 | 74* | 89 | 11 | MPTP abs DR=>100;MPTP cs DR=>80
CSCCCN1CCCC(CO)(Cc2ccccc2F)C1 (stereo not given) | 0 | -6 | 1 | 2 | -1 | 97 | nt
Cn1nc(C(C)(C)C)cc1C(=O)N1CCCC(c2cc(C(=O)Nc3ccccc3Cl)no2)C1 (stereo not given) | 0 | 10 | nt | -14 | 0 | nt | nt
COc1ccc(Br)cc1CN(C)CC(O)COc1ccc(Br)cc1 (stereo not given) | 0 | 29 | 13 | -2 | 80* | 80 | -1 | MPTP abs DR=18*;MPTP cs DR=42*
CNC(=O)Nc1ccc(Cl)cc1 | 0 | -8 | -16 | 3 | 96* | 93 | 91*
Oc1ccc(C[C@H]2CNC(=S)N2CC2CCCN2C[C@H](Cc2ccc(O)cc2)N2C[C@H](Cc3ccc(O)cc3)N(CC3CCCCCC3)C2=S)cc1 (stereo not given in full) | 0 | -70 | nt | -13 | 2 | nt | nt
Cc1cc(S(=O)(=O)NCC(c2ccc3c(c2)OCO3)N2CCOCC2)ccc1F (stereo not given) | 0 | 4 | 48 | -1 | 0 | 100 | nt
CNC(=S)N1CCN(CCNC2=CC(=O)CC(C)(C)C2)CC1 | 0 | -7 | -3 | 3 | 0 | 100 | nt
COC(=O)[C@]12CCCCC=C1N(CCc1ccc(OC)c(OC)c1)C(=O)[C@H](CC(=O)NCc1cccc(C(F)(F)F)c1)C2 | 0 | nt | nt | nt | -1 | nt | nt
CCN(C(=O)COC(=O)c1ccc(-n2c(C)ccc2C)cc1)c1c(N)n(Cc2ccccc2)c(=O)[nH]c1=O | 0 | -5 | nt | 7 | 0 | nt | nt
CCOC(=O)C1(Cc2cccc(OC)c2)CCN(C/C=C/c2ccc(OC)cc2)CC1 | 4 | 4 | 7 | -9 | 80* | 100 | 79*
CCC(=O)Nc1ccc2c(c1)C(=O)N(C)C2=O | 0 | -5 | i | -4 | 21 | 97 | nt
Cc1ccc(SCC(=O)Nc2cccc(-c3nnc(-c4ccco4)o3)c2)cc1 | 0 | 20 | 182 | -26 | 1 | 148 | nt
SMILES | aDG glyco act | FAS-TE inh | SUMO Mot1 rescue | Cardio protect | MPTP block | Yeast superoxide | Rh123 counter | others
COc1ccccc1C(=O)Nc1nc(C)cc(C)n1 | 0 | -5 | -8 | 14 | 1 | 108 | nt
COc1ccc(NC(=O)C2CCN(S(=O)(=O)c3ccc(N4CCCC4=O)cc3)CC2)cc1OC | 0 | -3 | -6 | 5 | 1 | 72 | nt
O=C(CCNC(=O)c1ccc(Br)cc1)NCC1COc2ccccc2O1 (stereo not given) | 0 | 5 | -3 | 1 | 2 | 92 | nt
CCN1C(=O)/C(=C2\SC(=S)N(NC(=O)c3ccccc3O)C2=O)c2ccccc21 | 0 | 4 | -25 | 2 | 87* | 97 | 32*
Cc1ccc(S(=O)(=O)NCCC(=O)Nc2ccc(Cl)c(Cl)c2)cc1 | 0 | 22 | 10 | -19 | 90* | 117 | 87*
CSc1nc(N)nc(SCC(=O)C(C)(C)C)c1C#N | 0 | 10 | 39 | 1 | 4 | 103 | nt
COc1ccc2[nH]c(=O)c(CN(Cc3cccnc3)C(=O)Nc3ccccc3)cc2c1 | 0 | 0 | 7 | 30 | 1 | 111 | nt
Oc1ccc(Cl)cc1-c1cc(-c2cccc(Br)c2)n[nH]1 | 0 | 21 | 35 | -14 | 89* | 121 | 68*
COc1ccccc1NC(=O)Cn1c(C)cc(=O)c2cccc(OC)c21 | 1 | -2 | -31 | -5 | 70* | 96 | 55*
Cc1nn(C(C)C(=O)NNC(=S)Nc2ccc(Cl)cc2)c(C)c1[N+](=O)[O-] (stereo not given) | 0 | -2 | -14 | -6 | 51* | 89 | 60*
N#C/C(=C\c1cc(Cl)ccc1O)C(=O)NC1CCCCC1 | 0 | -3 | 17 | 2 | 0 | 81 | nt
O=C(CCNC(=O)c1ccc([N+](=O)[O-])cc1)Nc1nc2ccccc2[nH]1 | 0 | 0 | nt | 2 | -1 | nt | nt
Cc1ccc(C(=O)N/C(=C\c2cccs2)C(=O)N2CCOCC2)cc1C | 0 | -5 | 17 | -4 | -3 | 95 | nt
CNC(=S)N/N=C/c1cccc(OCc2ccccc2F)c1 | 3 | 27 | 152 | -25 | 70* | 107 | 28*
CC(=O)c1c(C)[nH]c(C(=O)Nc2nc(C)cs2)c1C | 0 | -4 | 16 | -16 | 2 | 94 | nt
CCN(CC)c1ccc(C(=O)OCc2cc(=O)oc3cc(O)ccc23)cc1 | 0 | -13 | 460 | 24 | 1 | 106 | nt
CN1c2ccccc2C(O)=C(C(=S)Nc2ccc(F)c(Cl)c2)S1(=O)=O | 0 | 5 | -14 | -28 | 89* | 103 | 72*
Cc1cc(C)cc(NC(=S)Nc2ccc(Cl)c(Cl)c2)c1 | 0 | 25 | 19 | -20 | 103* | 102 | 89*

Compound activity from PubChem BioAssay.
